Screens as filed in PubChem.
Hits are enriched below; roughly 7.5% of the tested compounds scored in any of these assays.
ELG1 genotox: qHTS screen for small molecules that induce genotoxicity in human embryonic kidney (HEK293T) cells expressing luciferase-tagged ELG1 | AID 504466, 2011 | Potency, µM (titrated, usually from 46 µM), for the others: at the top dose activity change, positive = activation, actives largely listed as activators | actives 1.3% (n = 330,000) | HEK293T ELG1-luciferase reporter, luminescence, 16 h; further: % of control where 0% means no effect; nearly all actives have a fitted effect of over 60% in size
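Quantitative HTS format in 1536-well plates. HEK293T ELG1-luciferase reporter cells receive test compound and are incubated 16 hr at 37 °C, 5% CO2; ONE-Glo added, 30 min room temperature, then luminescence read.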
NPC1 promoter act: qHTS Assay for NPC1 Promoter Activators. Huh7 NPC1 promoter luciferase reporter, 24 h. Potency, µM (doses to about 9.22 µM), for inactives: at the top dose activation, usual class: activators. actives 2.4% (n = 320,000). AID 485313, 2010; further: % of control where 0% means no effect; nearly all actives have a fitted effect of over 60% in size
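Quantitative HTS used a cell-based reporter: Huh7 cells stably bearing the NPC1 promoter upstream of luciferase were treated with compounds for 24 h, and promoter activation was read as luminescence.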
SMN2 splice up: qHTS Assay for Enhancers of SMN2 Splice Variant Expression; HEK293 SMN2-luciferase splicing reporter, luminescence, 30-36 h; Potency, µM (doses to about 46.1 µM), inactives show at the highest dose activity change, positive = activation, actives largely listed as activators; actives 2.8% (n = 210,000); AID 1458, 2008; further: % of control where 0% means no effect; nearly all actives have a fitted effect of over 55% in size
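HEK293 cells carry an SMN2 minigene-luciferase reporter in which exon 7 inclusion puts luciferase in frame. Cells were seeded at 2000 cells/well, attached for 10-12 hours, then exposed to compounds for 30-36 hours at 37C before ONE-Glo luminescence.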
Luc counter: Counterscreen for Luciferase (Kinase-Glo TM) Inhibition; Luciferin 4-monooxygenase (Photuris pensylvanica), Q27757; Kinase-Glo luciferase, ATP luminescence, 8 min; Potency, µM (top dose mostly 38.3 µM), without a hit: at the highest dose activity change, negative = inhibition, most hits filed as inhibitors; actives 0.28% (n = 200,000); AID 1379, 2008; further: on the % scale 0 is the no-effect control and ±100 the full control effect; nearly all actives have a fitted effect of over 60% in size
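Luminescence was the read-out, taken after 8-minute incubation at ambient temperature. Luciferase turned over luciferin with 10 uM ATP in imidazole pH 7.2 buffer containing KCl, MgCl2, Tween 20 and BSA.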
Rab9 promoter act: qHTS Assay for Rab9 Promoter Activators; Huh7 Rab9 promoter-luciferase reporter, luminescence, 24 h; AID 485297, 2010; actives 2.8% (n = 320,000); Potency, µM (titrated, usually from 9.22 µM), for inactives: at the top dose activation, negative = inhibition, hits mostly activators; further: % of control where 0% means no effect; nearly all actives have a fitted effect of over 60% in size
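Steps: seed 1500 Huh7 Rab9-luc cells per well, rest 2 h at 37 °C; add compound in DMSO; incubate 24 h; add luciferase reagent, 10 min ambient; read luminescence.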
FLuc counter: qHTS profiling assay for firefly luciferase inhibitor/activator using purifed enzyme and Km concentrations of substrates (counterscreen for miR-21 project) | Luciferin 4-monooxygenase (Photinus pyralis), P08659 | purified FLuc, Km substrates, luminescence inhibition | Potency, µM (doses to about 57.5 µM), for inactives: at the top dose activity change, negative = inhibition, hits mostly inhibitors | actives 6.9% (n = 360,000);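 further: plate controls were vehicle for no effect and reference inhibitor for full effect; nearly all actives have a fitted effect of over 55% in size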
Target sequence (P08659 whole entry, looked up): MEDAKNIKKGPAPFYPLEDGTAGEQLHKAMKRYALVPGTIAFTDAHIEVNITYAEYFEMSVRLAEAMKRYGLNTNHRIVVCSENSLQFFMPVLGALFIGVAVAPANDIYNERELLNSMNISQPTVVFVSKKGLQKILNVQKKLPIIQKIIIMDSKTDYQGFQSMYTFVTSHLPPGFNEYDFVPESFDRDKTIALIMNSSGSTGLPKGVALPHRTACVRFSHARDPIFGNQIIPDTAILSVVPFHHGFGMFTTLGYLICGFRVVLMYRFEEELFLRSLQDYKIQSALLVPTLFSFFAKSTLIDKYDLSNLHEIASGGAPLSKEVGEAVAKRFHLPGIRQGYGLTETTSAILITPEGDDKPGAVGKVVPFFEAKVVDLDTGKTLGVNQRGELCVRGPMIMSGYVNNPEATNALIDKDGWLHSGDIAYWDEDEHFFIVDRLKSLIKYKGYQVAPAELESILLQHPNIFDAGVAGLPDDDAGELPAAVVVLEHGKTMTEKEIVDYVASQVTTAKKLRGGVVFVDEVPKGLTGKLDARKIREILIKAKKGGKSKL
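Purified P. pyralis luciferase (10nM final) with 10uM D-luciferin and 10uM ATP (Km levels) in 50mM Tris acetate pH 7.5, 10mM Mg acetate, 0.01% Tween-20, 0.05% BSA; qHTS 6-point titration, ~60 µM downward; luminescence read.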
* = called active by the depositor; u = inconclusive; x = no result shown; [ ] = another dose, or the depositor's remark. The call rests on the fitted dose curve; in most records, active means well fitted curve in the direction sought with a large enough effect; inconclusive means small, poorly fitted or top-dose-only effect, or another doubt; inactive means no such curve, though single readings can be large; an effect the other way counts as inactive or inconclusive. Potency means the concentration at half of the fitted maximal effect.

SMILES	ELG1 genotox	NPC1 promoter act	SMN2 splice up	Luc counter	Rab9 promoter act	FLuc counter
CCCc1cc(C(=O)Nc2ccc(CC)cc2)no1	u	3.2µM*	x	x	1.6µM*	4.8µM*
Cc1ccc(/C=C/C(=O)c2ccc([N+](=O)[O-])o2)cc1	-9%	-32%	x	x	-38%	u
O=C(N/N=C/c1ccccc1OCC(=O)N1CCCC1)C(=O)Nc1ccccc1F	11%	1%	12%	8.9µM*	-4%	9.5µM*
Cc1cc(C)n(-c2ccc(C(=O)Nc3ccc4c(c3)OCO4)cc2)n1	u	u	u	-12%	u	13µM*
COc1ccc(CCNC(=O)COC(=O)c2ccc(C)s2)cc1	1%	-1%	x	x	0%	-5%
O=c1c2c3c(sc2nc2sc(C4CC4)nn12)CCCC3	5.8µM*	2.5µM*	7.9µM*	-5%	4µM*	3µM*
O=C(NCCN1CCOCC1)Nc1ccc(Cl)cc1	-5%	6%	7.1µM*	1%	-2%	-3%
Cc1ccc(-c2noc(-c3ccccc3F)n2)cc1	2.6µM*	u	13µM*	-9%	2µM*	0.85µM*
COc1nccnc1NS(=O)(=O)c1ccc(NC(=O)c2cccc(C)c2)cc1	4%	0%	6%	7%	4%	-6%
O=C(COC(=O)CCC(=O)c1ccc2c(c1)OCCO2)NCc1ccc2c(c1)OCO2	10%	-1%	8%	1%	5%	11µM*
CC(=O)c1ccc(NC(=O)C2CCN(S(=O)(=O)c3cccc4nonc34)CC2)cc1	-2%	0%	x	x	0%	2%
Cn1c(=O)n(CCOc2ccc(Cl)cc2Cl)c2ccccc21	15%	0%	-15%	2%	3%	-16%
O=C(Nc1ccccc1Br)c1cc(=O)c2ccccc2o1	7.3µM*	2.5µM*	x	x	4µM*	12µM*
CCOC(=O)Cc1csc(NC(=O)Nc2cccc(OC)c2)n1	-2%	13%	x	x	-1%	15µM*
CSc1cccc(NC(=O)Nc2ccccc2C(N)=O)c1	2%	-5%	x	x	3%	11µM*
Nc1[nH]n(-c2ccccc2)c(=O)c1N=Nc1ccc2c(c1)OCO2	u	3.5µM*	x	x	3.2µM*	2.4µM*
O=C(/C=C/c1ccccc1)N/C(=C/c1ccccc1)C(=O)Nc1cccc(C(=O)O)c1	0%	-1%	-9%	1%	5%	24µM*
O=C(Nc1ccc(C(=O)Oc2ccccc2)c(O)c1)c1ccco1	u	u	u	-24%	2.2µM*	7.6µM*
COc1cc(/C=N/NC(=O)c2nonc2C)ccc1O	3%	-1%	7%	-14%	-1%	u
CN(C)S(=O)(=O)c1cccc(-c2cn3cc(Cl)ccc3n2)c1	u	24%	-5%	0%	21%	u
Nc1ccc(Nc2nc(-c3cccs3)cs2)cc1	-3%	-3%	x	-2%	-4%	-1%
CCOc1ccc(OCc2ccc(C(=O)N/N=C(\C)c3ccccn3)cc2)cc1	u	-2%	-84%	0%	-9%	12µM*
CCCOc1ccc(/C=N/Nc2cccc([N+](=O)[O-])c2)c(O)c1	u	u	u	-2%	u	u
CCOC(=O)c1ccc(-n2c(N)c(C(=O)NCc3ccco3)sc2=S)cc1	-5%	1%	4%	-6%	-1%	-19%
Cc1cccc(/C=N/NC(=O)c2ccc(Br)cc2)c1	u	14%	u	-1%	u	3.4µM*
SMILES	ELG1 genotox	NPC1 promoter act	SMN2 splice up	Luc counter	Rab9 promoter act	FLuc counter
COCCN(CCOC)c1ncnc2c1cnn2-c1ccc(Cl)cc1	10µM*	u	u	-2%	u	15µM*
CCc1ccc(OCCCC(=O)Nc2ccc(N3CCCCC3)cc2)cc1	-1%	-3%	-22%	-1%	-1%	-1%
COc1ccc(/C=N/NC(=O)c2ccccc2NC(=O)c2ccco2)c(OC)c1	2%	5%	x	x	1%	5.4µM*
CC(=O)Nc1ccc(-c2cc(-c3ccccc3)nc(-c3ccccc3)n2)cc1	17%	-1%	4%[1.84 µM]	-1%	-3%	5%
CCOc1ccccc1NC(=O)COC(=O)C12CC3CC(CC(O)(C3)C1)C2	-2%	-1%	x	x	-3%	11µM*
O=C(NCCc1c[nH]c2ccccc12)c1ccc2c(c1)OCO2	u	1.1µM*	x	x	1.3µM*	6.7µM*
Cc1sc(NC(=O)/C=C/c2ccc(C(C)C)cc2)c(C#N)c1C	5%	-4%	-5%	0%	2%	-5%
CC1CCc2c(sc(NC(=S)NC(=O)c3ccccc3)c2C#N)C1 (stereo not given)	14%	27%	x	x	29%	u
Cc1occc1C(=O)Nc1ccc(Br)cc1F	u	u	19%	-12%	3.2µM*	21µM*
COc1ccccc1COc1ccc2c(C)c(CCC(=O)O)c(=O)oc2c1C	5%	-1%	x	x	3%	24µM*
O=C(NCc1ccco1)c1cc(-c2cccs2)on1	u	3.2µM*	u	-4%	2.8µM*	11µM*
CC(C)Oc1ccc(CNC(=O)CCn2c(=O)c3cccn3c3ccc(F)cc32)cc1	x	x	x	x	x	1%
CCOc1ccc(OCC)c(NC(=O)Cn2ncc3c4ccccc4n(Cc4ccccc4)c3c2=O)c1	x	x	2%	x	x	-10%
Cc1ccc(CNC(=O)Cc2c(C)c3c(cc(C)c4c(C)coc43)oc2=O)cc1	x	x	5%	x	x	-7%
Cc1cc(=O)[nH]c2ccc(S(=O)(=O)Nc3ccc(O)cc3)cc12	15%	0%	x	x	0%	-2%
O=C(O)CCC(=O)/C=C/c1ccccc1	-2%	-3%	x	7%	12%	-11%
Cc1cc(OC(C)C(=O)N2C[C@H]3C[C@@H](C2)c2cccc(=O)n2C3)c2c(C)c(C)c(=O)oc2c1 (stereo not given in full)	-2%	-8%	x	x	2%	-1%
COc1ccc2cc(-c3ccccc3)c(=O)oc2c1	2.6µM*	1.3µM*	x	x	0.71µM*	2.4µM*
Cc1ccccc1-c1nnn(Cc2ccc(F)cc2Cl)n1	9%	16%	x	x	-1%[1.84 µM]	17µM*
CCc1ccc(N(C(=O)c2csnn2)C(C(=O)NC(C)(C)CC)c2cccnc2)cc1 (stereo not given)	11%	-4%	u	9%	2%	2%
O=C(Nc1sc2c(c1C(=O)O)CCCCC2)c1ccccc1F	-7%	3.2µM*	5.6µM*	-5%	4µM*	11µM*
